Results reported in PubChem BioAssay AID504329 (Southern Research Specialized Biocontainment Screening …, 2011).
In all, about 340,000 compounds went through this assay and about 1,000 (0.29%) were called active. No stated cut-off is given here; in the data, inconclusive means inhibition above about 27% without an active follow-up result; inactive means below that. Only a sample is shown. Results with a measured potency or affinity are listed apart.

Assay: H1N1 influenza NS1A inhibitors, functional cell based assay (AID 504329)
Details: percent inhibition, at 12.5 µM, hits give high values

| Structure (SMILES) | inhibition |
| --- | --- |
| NC(=O)NCc1cccs1 | -4.81% (inactive) |
| O=C(O)COCc1nc2ccccc2[nH]1 | -15.3% (inactive) |
| CC(C)N(Cc1nc2ccccc2[nH]1)C(C)C | -21.7% (inactive) |
| CCn1c(SCC(=O)Nc2nccs2)nnc1-c1cccnc1 | -5.86% (inactive) |
| O=C(CNC1CCCCC1)Nc1ccc([N+](=O)[O-])cc1C(=O)Nc1ccccc1F | -6.89% (inactive) |
| COc1cc(NC(=O)c2cc([N+](=O)[O-])ccc2NC(=O)CNCc2ccccn2)cc(OC)c1 | -1.96% (inactive) |
| O=C(CN1CCN(c2ccccn2)CC1)Nc1ccc([N+](=O)[O-])cc1C(=O)Nc1ccccc1F | 12% (inactive) |
| COc1ccc(NC(=O)c2cc([N+](=O)[O-])ccc2NC(=O)CNC2CCCCC2C)c(OC)c1 (stereo not drawn) | -6.01% (inactive) |
| CCn1c(=O)c([N+](=O)[O-])c(NC2CCS(=O)(=O)C2)c2ccccc21 (stereo not drawn) | -2.22% (inactive) |
| CC(C)C(c1nnnn1C(C)(C)C)N1CCC(Cc2ccccc2)CC1 (stereo not drawn) | -3.35% (inactive) |
| CCCN(CCC)Cc1c(C(=O)N/N=C/C(C)=C\c2ccccc2)nnn1-c1nonc1N | 6.9% (inactive) |
| COc1cc(/C=C(\NC(=O)c2ccccc2)C(=O)NC(C(=O)O)c2ccccc2)cc(OC)c1OC (stereo not drawn) | 2.4% (inactive) |
| O=[N+]([O-])c1ccc(O)c2cccnc12 | -3.9% (inactive) |
| Cc1ccc([N+](=O)[O-])c2cccnc12 | -5.17% (inactive) |
| Cc1cccc(NCc2ccc(O)c3ncccc23)c1 | -1.23% (inactive) |
| Cc1ccccc1-c1nn[nH]n1 | -2.96% (inactive) |
| Cc1ccccc1NCc1ccc(O)c2ncccc12 | 11.8% (inactive) |
| CC(C)COCc1ccc(O)c2ncccc12 | 1.04% (inactive) |
| Cc1ccc(NCc2ccc(O)c3ncccc23)cc1 | -2.47% (inactive) |
| c1ccc2c(-c3nn[nH]n3)cccc2c1 | -2.59% (inactive) |
| Cc1ccccc1Nc1nc(-c2cccnc2)nc2ccccc12 | -4.04% (inactive) |

| Structure (SMILES) | inhibition |
| --- | --- |
| CCOc1ccccc1-n1c(O)c(C=NCCCn2ccnc2)c(=O)[nH]c1=O | 3.36% (inactive) |
| CN1CCC(N(C)C(=O)c2ccccc2F)CC1 | 17.7% (inactive) |
| CN1CC2=Cc3ccccc3OC23Oc2ccccc2C=C3C1 | 3.84% (inactive) |
| O=C(CCCOc1ccccc1)Nc1cccc(S(=O)(=O)N2CCCCC2)c1 | -17.5% (inactive) |
| CCN1CCN(C(=O)CS(=O)(=O)Cc2nc(-c3cccc(OC)c3)oc2C)CC1 | -5.29% (inactive) |
| NC(=O)C1CCN(S(=O)(=O)Cc2ccccc2Cl)CC1 | 4.51% (inactive) |
| COc1ccc(CNC(=O)c2cc(C)nn2-c2ccccc2)cc1 | 0.54% (inactive) |
| COC(=O)c1ccc(Cn2nc(-c3ccccc3)ccc2=O)cc1 | -6.12% (inactive) |
| O=C1OCC(c2ccccc2)=C1c1ccccc1[N+](=O)[O-] | -4.03% (inactive) |
| COCCn1ccc2c(OCC(=O)NCCc3ccccc3)cccc2c1=O | -4.46% (inactive) |
| Oc1ccc(F)c2cccnc12 | 3.59% (inactive) |
| Oc1ccc(Cl)c2cccnc12 | -4.63% (inactive) |
| CCCOCc1ccc(O)c2ncccc12 | -7.06% (inactive) |
| COCc1ccc(O)c2ncccc12 | 2.78% (inactive) |
| Cc1ccsc1C1CC(=O)NC2=C1C(=O)CC(C)(C)C2 (stereo not drawn) | -0.46% (inactive) |
| Cc1ccc(CNC(=O)C2CCC(=O)N(CCc3cccc(F)c3)C2)s1 (stereo not drawn) | 11.3% (inactive) |
| O=C(Nc1c2c(nn1-c1cccc(Cl)c1)CS(=O)(=O)C2)c1ccc2c(c1)OCO2 | 0.57% (inactive) |
| Cc1nn(-c2ccccc2)c(N2CCCC2)c1/C=N/NC(=O)c1cc2ccccc2cc1O | 2.95% (inactive) |
| Cc1nn(-c2ccc(F)cc2)c(Cl)c1/C=N/NC(=O)c1ccc(O)cc1 | 9.96% (inactive) |
| Cc1nn(-c2ccccc2)c(C)c1/C=N/NC(=O)c1cc(O)cc(O)c1 | -10.7% (inactive) |
| Cc1ccc(-c2cc(C(=O)N/N=C/c3c(C)nn(-c4ccccc4)c3C)[nH]n2)cc1 | 11.2% (inactive) |

| Structure (SMILES) | inhibition |
| --- | --- |
| Cc1nn(-c2ccccc2)c(C)c1/C=N/NC(=O)c1cc(-c2ccccc2)n[nH]1 | -0.6% (inactive) |
| Cc1nn(-c2ccccc2)c(C)c1/C=N/NC(=O)c1ccccc1O | 6.87% (inactive) |
| COc1ccc(-c2nc(CS(=O)CC(=O)N3CCN(C)CC3)c(C)o2)cc1OC (stereo not drawn) | -3.22% (inactive) |
| COc1ccc(CCCc2nnc(SCC(=O)Nc3cc(C)c(C)cc3Br)o2)cc1 | -5.67% (inactive) |
| O=C(CS(=O)(=O)Cc1ccccc1)N1CCN(C(=O)c2ccco2)CC1 | -6.89% (inactive) |
| Cc1ccc(S(=O)(=O)N/N=C(\c2ccccc2)c2cccnc2)cc1 | -2.16% (inactive) |
| COc1ccccc1-n1cc2c([N+](=O)[O-])cc([N+](=O)[O-])cc2n1 | 41.1% (inactive) |
| CNc1c([N+](=O)[O-])cnn1-c1ccccc1Cl | -8.09% (inactive) |
| COc1ccc(C(=O)Nc2nc(-c3ccc([N+](=O)[O-])cc3)c(-c3ccc(OC)cc3)s2)cc1 | -6.06% (inactive) |
| Nc1nn(-c2ccccc2)nc1C(=O)OCc1ccccc1F | 1.7% (inactive) |
| CC(=O)c1sc(NC(=O)c2ccc(Cl)cc2)nc1C | 0.95% (inactive) |
| CC1CN(c2ccc([N+](=O)[O-])cc2C(=O)N2CCOCC2)CC(C)N1 (stereo not drawn) | -4.9% (inactive) |
| CC(=O)Nc1cccc(NC(=O)CSc2nnc3ccc(-c4cccnc4)nn23)c1 | 2.74% (inactive) |
| CCOc1ccc2c(c1)-c1c(ssc1=S)C(C)(C)N2 | 21.5% (inactive) |
| CC1(C)Nc2ccc(O)cc2-c2c1ssc2=S | 19% (inactive) |
| CC1CCCN(C(=O)CNC(=O)c2cccs2)C1 (stereo not drawn) | -11.6% (inactive) |
| O=Cc1ccc(Cl)c(Cl)c1 | -13.3% (inactive) |
| COc1ccc(C)cc1NCC(=O)Nc1ccc(C(C)(C)C)cc1 | -0.26% (inactive) |
| O=C(COc1cccc2ccccc12)N1CCN(c2ccccn2)CC1 | 0.39% (inactive) |
| O=C(CSc1nccc2ccccc12)N1CCN(c2ccccn2)CC1 | 9.51% (inactive) |
| Cc1cccc(OCC(=O)NCC(=O)N/N=C/c2cc(Br)ccc2OCc2ccccc2)c1 | 9.61% (inactive) |
